Measured values published in PubChem BioAssay (NCI).
Compounds without any hit were thinned out: in the full panel of roughly 79,000, 15% have a hit. A number with no mark means an inactive call. Active and inactive are the calls of the source. Rule as the data show it: active = growth inhibition above about 70%; inactive = the rest.

How the values were obtained:
[1] = NCI Yeast Anticancer Drug Screen. Data for the rad50 strain (AID 155);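 also: 0% = growth of vehicle-only cultures of the same strain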; details: S. cerevisiae rad50 strain growth inhibition; at 50.0 µM; hits give high values
Summary of the method: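 Compounds were tested on a yeast strain with an engineered DNA damage repair alteration; the reported value is growth inhibition normalised to vehicle treatment.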

[2] = NCI Yeast Anticancer Drug Screen. Data for the mec2-1 strain (AID 157); details: S. cerevisiae mec2-1 strain, at 50.0 µM, hits give high values
Summary of the method: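 Using mec2-1 yeast: add compound, measure growth, express inhibition versus vehicle-treated cultures.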

[3] = NCI Yeast Anticancer Drug Screen. Data for the sgs1 mgt1 strain (AID 161);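 also: 0% = growth of cultures given vehicle only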; details: S. cerevisiae sgs1 mgt1 strain, at 50.0 µM, hits give high values
Summary of the method: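 This yeast growth screen uses a strain with defined DNA-repair lesions; compound-treated growth is compared with vehicle-treated growth.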

[4] = NCI Yeast Anticancer Drug Screen. Data for the cln2 rad14 strain (AID 165);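 also: 0% = growth equal to vehicle treated cultures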; details: S. cerevisiae cln2 rad14 strain, at 50.0 µM, hits give high values
Summary of the method: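 Yeast strain cln2 rad14, bearing defects in cell cycle control and DNA repair, serves as the test system; values reflect growth inhibition compared with vehicle.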

[5] = NCI Yeast Anticancer Drug Screen. Data for the bub3 strain (AID 167); details: S. cerevisiae bub3 mutant strain, at 50.0 µM, hits give high values
Summary of the method: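 Growth of a checkpoint-deficient yeast mutant is measured after compound exposure. Values represent inhibition relative to vehicle.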

[6] = NCI Yeast Anticancer Drug Screen. Data for the mlh1 rad18 strain (AID 175); details: S. cerevisiae mlh1 rad18 strain growth inhibition; at 50.0 µM; hits give high values
Summary of the method: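 Steps: expose repair-defective yeast to compound; measure growth; express inhibition against vehicle-treated controls.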

SMILES | growth inhibition [1] | growth inhibition [2] | growth inhibition [3] | growth inhibition [4] | growth inhibition [5] | growth inhibition [6]
CN(C)c1ccc(Cc2ccc(N(C)C)cc2[N+](=O)[O-])c([N+](=O)[O-])c1 | -4.35% | 11.2% | 19.9% | 6.1% | 15.3% | -1.35%
CC1=C(CO)C(=O)O[C@@H]([C@@H](C)[C@H]2CC[C@H]3[C@@H]4C[C@H]5O[C@]56[C@@H](O)C=CC(=O)[C@]6(C)[C@H]4CC[C@]23C)C1 | 86.2% (active) | 89.2% (active) | 86.5% (active) | 83.3% (active) | 89.7% (active) | 85% (active)
O=C1C(c2ccccc2)=[N+]([O-])c2cc([N+](=O)[O-])ccc21 | -15.8% | 5.65% | 13.8% | 23.2% | 14.8% | 36%
O=C(Cc1ccccc1)Nc1ccc(Br)cc1 | 6.15% | 15.8% | 15.5% | -16.1% | 13.7% | 8.55%
CN1C2C=CC(=O)C1C1C(=O)N(c3ccccc3)C(=O)C12 (stereo unspecified) | 25.2% | 45.1% | 54% | 31.4% | 23.8% | 27.1%
O=C1c2ccccc2-c2cc(Cl)c(Cl)cc21 | 13.4% | 2.1% | 13.7% | 17.1% | -1.8% | -22.2%
CC(=O)CC(=O)c1ccc(Cl)cc1 | -28.4% | -11.4% | -10.8% | -13.6% | -4.1% | -0.25%
CC(C)c1ccc(/C=N\N(C)C)cc1 | 2.3% | 2.05% | -13.8% | -5.6% | -2.9% | -1.75%
Nc1cccc(N2N=C(C(=O)O)CC2=O)c1 | -7% | -19.8% | -40.9% | -12.7% | -2.7% | -15.6%
NC(C(=O)O)c1ccc(C(=O)O)cc1 (stereo unspecified) | 30.7% | 15.6% | -5.55% | 18.8% | -7.6% | 20.5%
NC(=O)C(Cc1ccccc1)c1ccccc1 (stereo unspecified) | -12.2% | -15.2% | -7.55% | -23% | -16.6% | 18.4%
COC(=O)c1nc(N)nc(C(=O)OC)c1C(=O)c1cccc2ccccc12 | -33.5% | -26.1% | 1.65% | -26.8% | -33.3% | -20.9%
CN1CN(C(=O)N2CN(C)C(=O)N(C)C2)CN(C)C1=O | -10.8% | -13.6% | -23.6% | 3.45% | -14.2% | -37.4%
COCCNC(=O)/C=C\C(=O)O | 3.35% | -3.55% | -2.95% | -49.4% | 12.2% | -3.8%
O=C1CSC(c2cccc(O)c2O)N1c1nncs1 (stereo unspecified) | 1.35% | 0.25% | 1.85% | -6.9% | 5.9% | -5.35%
CN(C)C(=O)C1CCC(CC2CCCCC2)CC1 (stereo unspecified) | 99.1% (active) | 99.2% (active) | 99% (active) | 96.3% (active) | 98.3% (active) | 80.9% (active)
CCc1c(C(=O)OC)c(C(=O)OC)c(-c2ccc(C)cc2)n1CCn1c(CC)c(C(=O)OC)c(C(=O)OC)c1-c1ccc(C)cc1 | -0.55% | 0.3% | -26.1% | -0.6% | -3.15% | 17.9%
COCC1OC(n2cc(C)c(=O)n(C)c2=O)CC1OC (stereo unspecified) | 1.2% | 7.2% | 19.9% | -7.15% | 24.4% | 8%
CS(=O)(=O)OCC1NC(=O)C(COS(C)(=O)=O)NC1=O (stereo unspecified) | -10.4% | 2.8% | -3.15% | 2% | -0.65% | 3.7%
O=[N+]([O-])C1=C(c2ccccc2)SC(Br)=C(c2ccccc2)S1 | -1.2% | 9.7% | 3.2% | -0.6% | 3.35% | 7.65%
O=[N+]([O-])c1ccc(OCC#CCOc2ccc([N+](=O)[O-])c(C(F)(F)F)c2)cc1C(F)(F)F | 31.4% | -13.6% | -0.2% | 4.65% | -2.3% | -3.75%
